Sampled rows, rich in hits. Any-hit rate of the full collection: about 12%.
HP1b binding inh: HP1-beta chromodomain-methylated histone interaction inhibition; P83916; AlphaScreen HP1-beta / biotin-H3K9me3 peptide binding; Potency, µM (highest dose often 114 µM), without a hit: at the highest dose activity change, negative = inhibition, hits mostly inhibitors; 0.56% of 390,000 active; also: nearly all actives have a fitted effect of over 70% in size
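Compound inhibition of the preformed complex between 50 nM HP1-beta and 50 nM biotinylated H3K9me3 peptide was read by AlphaScreen. Buffer was PBS pH 7.4 with 0.01% Tween-20. Incubations ran 30 min at room temperature, with 10 ug/mL donor/acceptor beads.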
G9a block: inhibitors of human histone lysine methyltransferase G9a; Q96KQ7; G9a H3K9 monomethylation, AlphaScreen, 2 h; Potency, µM (doses to about 102 µM), without a hit: at the top dose activity, negative = inhibition, hits mostly inhibitors; 8.8% of 350,000 active; AID 504332; also: % is scaled to controls: 0 for no effect and ±100 for the full control effect; nearly all actives have a fitted effect of over 75% in size
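Using a bead-based AlphaScreen, monomethylated H3K9 product from 2 h room-temperature reactions (G9a 20 nM, peptide 500 nM, SAM 20 uM) was detected with 0.5 ug/mL rabbit anti-H3K9me1 antibody.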
JMJD2A Tudor: blocks the human JMJD2A Tudor domain. O75164. AlphaScreen JMJD2A-Tudor / H3K4me3 peptide binding. Potency, µM (doses to about 114 µM), inactives show at the top dose activity change, negative = inhibition, most hits filed as inhibitors. 4.4% of 390,000 active; also: % is scaled to controls: 0 for no effect and ±100 for the full control effect; nearly all actives have a fitted effect of over 50% in size
Sfp inh: blocks B. subtilis Sfp PPTase activity; Potency, µM, for the others: largest response in the series, negative = inhibition, actives largely listed as inhibitors; Biochemical Sfp PPTase activity, qHTS; Q9F4F7; 3.5% of 310,000 active;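 also: the enzyme is Sfp with the accession as filed and its product quenches rhodamine fluorescence; 0% = enzyme reaction without inhibitor and -100% = no enzyme wells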
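Reaction rates are the 30-min fluorescence difference (ex 525, em 598 nm) in wells containing 15 nM Sfp, 5 uM rhodamine-CoA and 12.5 uM BHQ-2-YbbR at pH 7.6 with 10 mM MgCl2.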
BAZ2B inh: BAZ2B (human) inhibition | AlphaScreen BAZ2B-H3K14Ac peptide displacement | Q9UIF8 | 4.4% of 360,000 active | Potency, µM (doses to about 114 µM), inactives show at the top dose activity change, negative = inhibition, usual class: inhibitors; also: % is scaled to controls: 0 for no effect and ±100 for the full control effect; nearly all actives have a fitted effect of over 60% in size
Target sequence (Q9UIF8 whole entry, looked up): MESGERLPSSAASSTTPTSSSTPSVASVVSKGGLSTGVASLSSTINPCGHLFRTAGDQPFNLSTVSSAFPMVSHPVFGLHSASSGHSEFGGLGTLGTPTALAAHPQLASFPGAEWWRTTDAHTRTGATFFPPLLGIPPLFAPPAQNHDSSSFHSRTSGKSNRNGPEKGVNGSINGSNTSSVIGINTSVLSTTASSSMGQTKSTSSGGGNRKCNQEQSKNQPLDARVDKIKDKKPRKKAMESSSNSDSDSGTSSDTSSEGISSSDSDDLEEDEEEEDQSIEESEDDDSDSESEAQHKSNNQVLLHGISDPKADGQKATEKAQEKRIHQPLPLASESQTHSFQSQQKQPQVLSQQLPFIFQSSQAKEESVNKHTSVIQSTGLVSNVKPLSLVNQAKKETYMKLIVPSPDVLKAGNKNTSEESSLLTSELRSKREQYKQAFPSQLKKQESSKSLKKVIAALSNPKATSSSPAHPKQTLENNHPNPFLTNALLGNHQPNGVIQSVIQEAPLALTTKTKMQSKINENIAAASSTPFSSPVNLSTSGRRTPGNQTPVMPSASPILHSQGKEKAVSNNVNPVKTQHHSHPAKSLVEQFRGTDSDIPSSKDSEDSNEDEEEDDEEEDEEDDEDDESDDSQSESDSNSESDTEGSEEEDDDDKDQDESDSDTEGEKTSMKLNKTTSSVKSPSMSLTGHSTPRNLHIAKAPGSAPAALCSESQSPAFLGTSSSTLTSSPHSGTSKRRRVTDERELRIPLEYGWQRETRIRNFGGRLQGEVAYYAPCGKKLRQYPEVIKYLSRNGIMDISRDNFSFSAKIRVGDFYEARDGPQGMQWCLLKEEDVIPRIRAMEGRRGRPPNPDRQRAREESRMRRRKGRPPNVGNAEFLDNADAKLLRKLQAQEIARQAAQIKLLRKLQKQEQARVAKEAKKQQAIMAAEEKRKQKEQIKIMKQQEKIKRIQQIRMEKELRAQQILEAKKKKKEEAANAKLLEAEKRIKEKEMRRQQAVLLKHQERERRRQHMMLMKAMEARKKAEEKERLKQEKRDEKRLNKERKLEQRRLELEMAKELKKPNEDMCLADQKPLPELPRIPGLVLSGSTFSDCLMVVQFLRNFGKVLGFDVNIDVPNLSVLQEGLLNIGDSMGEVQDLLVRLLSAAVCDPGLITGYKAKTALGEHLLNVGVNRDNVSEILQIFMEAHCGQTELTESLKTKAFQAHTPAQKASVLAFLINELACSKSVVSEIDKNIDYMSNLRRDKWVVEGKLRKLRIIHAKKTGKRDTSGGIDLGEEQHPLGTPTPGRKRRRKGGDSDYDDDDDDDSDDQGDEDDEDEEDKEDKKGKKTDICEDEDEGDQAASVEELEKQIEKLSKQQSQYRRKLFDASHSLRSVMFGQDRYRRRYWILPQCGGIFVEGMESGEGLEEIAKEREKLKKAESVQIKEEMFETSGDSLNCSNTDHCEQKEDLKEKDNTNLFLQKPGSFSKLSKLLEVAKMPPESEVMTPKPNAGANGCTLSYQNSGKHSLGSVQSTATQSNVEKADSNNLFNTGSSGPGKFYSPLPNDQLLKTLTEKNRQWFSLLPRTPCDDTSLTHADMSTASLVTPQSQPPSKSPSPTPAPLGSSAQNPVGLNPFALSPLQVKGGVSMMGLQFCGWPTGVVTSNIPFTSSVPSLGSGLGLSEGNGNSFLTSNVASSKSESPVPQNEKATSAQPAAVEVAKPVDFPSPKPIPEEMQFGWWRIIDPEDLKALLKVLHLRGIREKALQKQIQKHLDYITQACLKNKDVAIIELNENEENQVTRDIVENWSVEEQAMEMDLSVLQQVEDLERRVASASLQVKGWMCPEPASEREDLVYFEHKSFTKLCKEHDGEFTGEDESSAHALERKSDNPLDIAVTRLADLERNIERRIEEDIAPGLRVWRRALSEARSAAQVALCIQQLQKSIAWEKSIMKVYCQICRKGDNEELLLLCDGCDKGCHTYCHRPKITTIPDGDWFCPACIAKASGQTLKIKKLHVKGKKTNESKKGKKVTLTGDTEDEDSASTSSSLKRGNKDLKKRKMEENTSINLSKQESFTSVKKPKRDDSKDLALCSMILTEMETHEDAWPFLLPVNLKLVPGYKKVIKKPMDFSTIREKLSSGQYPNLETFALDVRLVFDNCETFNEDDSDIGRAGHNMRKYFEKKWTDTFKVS
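Protein-peptide AlphaScreen: BAZ2B 50 nM, b-H3K14Ac 50 nM, 1x PBS pH 7.4 + 0.01% Tween-20. Preincubation 30 min RT; cpd 30 min RT (top 110 uM); beads 20 min RT, light-protected.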
L3MBTL1 inh: inhibitors of human L3MBTL1 | Q9Y468 | AlphaScreen L3MBTL1–H3K9me1 peptide binding | Potency, µM (top dose mostly 57.1 µM), for the others: at the highest dose activity, negative = inhibition, hits mostly inhibitors | 0.66% of 230,000 active | AID 485360; also: % is scaled to controls: 0 for no effect and ±100 for the full control effect; nearly all actives have a fitted effect of over 60% in size
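AlphaScreen proximity signal between nickel-chelate acceptor and streptavidin donor beads (final 10 ug/mL) reports binding of 50 nM L3MBTL1 to 75 nM biotin-H3 K9me1 peptide; complex incubated with compounds 30 min at room temperature; cefsulodin titration as control.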
* marks the source's active call; other numbers are inactive results; ? = inconclusive; · = no result given; ! = repeats disagree; [ ] = remark or other dose. Calls follow the shape of the dose curve; as a rule, active = well fitted curve in the direction sought with a large enough effect; inconclusive = small, poorly fitted or top-dose-only effect, or another doubt; inactive = no such curve, though single readings can be large; an effect the other way counts as inactive or inconclusive. Potency is read from the fitted curve at half-maximal effect.

SMILES | HP1b binding inh | G9a block | JMJD2A Tudor | Sfp inh | BAZ2B inh | L3MBTL1 inh
CCOC(=O)c1cccc([P+](=O)O)c1 | 18% | -26%[59 µM] | 28µM* | 10% | 0% | 16%
O=c1c2cc([N+](=O)[O-])ccc2nc(CN2CCOCC2)n1-c1ccccc1F | · | 2.8µM* | · | 22µM* | -36% | -13%
O=C(O)CCn1cc(C=C2C(=O)NC(=S)NC2=O)c(-c2ccccc2)n1 | -17% | · | 13µM* | 14µM* | 79µM* | ?
Cc1cccc(Cn2c(SCc3ccc(C(=O)NC4CCCCC4)cc3)nc3cccnc32)c1 | -3% | ? | -21% | · | -9% | ·
N[C@@H](Cc1cc(I)c(O)c(I)c1)C(=O)O | ? | 6.3µM*! | 11µM* | ? | 7% | 5%
O=C(Cc1ccccc1)N1CCN(CCCc2ccccc2)CC1 | ? | ? | 0.32µM* | 1% | 56µM* | -1%
CC(C)(C)c1ccc(-c2n[nH]c(=S)n2CCCN2CCOCC2)cc1 | 4% | 6.3µM* | 10µM* | 3% | -33% | 5%[11.4 µM]
COC(=O)C1=C(c2ccc(F)cc2OCc2ccccc2)C[C@@H]2CC[C@H]1N2C(=O)NCc1ccc(N(C)C)cc1 | ? | 19%[2.33 µM] | 22µM* | · | 10µM* | ?
CCN(CC)S(=O)(=O)c1ccc(NN=C(C#N)C#N)cc1 | ? | ? | ? | 8% | ? | -21%
CCCCn1c(O)c(C(C)=NCc2ccc3c(c2)OCO3)c(=O)[nH]c1=O | -9% | · | 89µM* | 4% | 1% | 10%
S=c1[nH]c2cc(Br)cnc2[nH]1 | ? | 3.2µM* | 20µM* | 22µM* | -24% | -5%
O=c1cccc2n1CC1CC2CN2CCCCC12 (centres undefined) | · | · | · | 17% | · | ·
C[N+](C)(C)CCCCCCCCCC[N+](C)(C)C | 51% | 20%[59 µM] | -2% | -4% | 0% | -10%
Cc1ccc(-n2c(O)c(/C=C/C=Nc3ccccc3)c(=O)[nH]c2=O)cc1 | 35% | ? | -28% | 3% | -4% | -4%
CCOC(=O)N1CCN(/[N+]([O-])=N/Oc2ccc([N+](=O)[O-])cc2[N+](=O)[O-])C(C)C1 (centres undefined) | 25% | · | -9% | ? | · | ·
COc1ccc(N2C(=O)/C(=C/C=C/c3ccccc3[N+](=O)[O-])C(=O)NC2=S)cc1 | 25µM* | 6.3µM* | 13µM* | 35µM* | 50µM* | ·
CCOC(=O)c1ccc(N=C(c2ccccc2)c2c(O)n(C)c(=O)n(C)c2=O)cc1 | 47% | 50µM* | 11% | ? | -12% | -10%
C=C[C@H]1CN2CC[C@H]1C[C@H]2c1[nH]c2ccccc2c1CCO | · | · | · | -1% | · | ·
C[C@@]12C=CC(=O)C=C1CCC1C2CC[C@]2(C)C(=O)CCC12 (some centres undefined) | · | · | · | 9% | · | ·
Cc1c(C(=O)NCCC2=CCCCC2)oc2ccc(S(=O)(=O)N3CCC4(CC3)OCCO4)cc12 | 22% | 50µM* | -20% | 1% | 3% | -4%
O=C(N/N=C/c1c(O)n(CCc2ccc(F)cc2)c(=O)[nH]c1=O)c1ccncc1 | 30% | 123%[59 µM] | ? | -5% | 50µM* | ·
CCOP(=S)(OCC)Oc1ccc2c(C)c(Cl)c(=O)oc2c1 | 169% | 51%[59 µM] | 132% | 8% | · | ·
O=C(COc1ccc(Cl)cc1)N1CCN(C2CCCC2)CC1 | ? | 8.9µM* | 20µM* | -6% | 50µM* | ·
N#C/C(=C\c1ccc(O)cc1)C(=O)O (tested in a mixture with another compound) | 10% | · | -14% | · | · | ·
O=c1cccc2n1CC1CC2CN(CCO)C1 (centres undefined) | · | · | · | 17% | · | ·
SMILES | HP1b binding inh | G9a block | JMJD2A Tudor | Sfp inh | BAZ2B inh | L3MBTL1 inh
c1ccc2c(CN3CCN(C4CCCCC4)CC3)c[nH]c2c1 | ? | 50µM* | ? | -26% | 50µM* | -4%
COc1ccc(C2NCc3ccccc3-n3cccc32)cc1 (centres undefined) | -15% | 71µM* | ? | -6% | ? | ·
CCCCn1c(O)c(C=NCc2ccc3c(c2)OCO3)c(=O)[nH]c1=O | 30% | -30% | -2% | 50µM* | -20% | -2%
Nc1ccc(Oc2cccc(Oc3ccc(N)cc3)c2)cc1 | ? | 45µM* | ? | 12% | 40µM* | ·
COc1ccc(NC(=O)Cn2c(=O)c3cccn3c3ccccc32)cc1Cl | 42% | 2%[59 µM] | 6% | · | 1% | ·
CC1=NN(c2ccccc2)C(=O)C1=C(C)C | 50% | ? | -19% | 7% | ? | ·
O=C(N/N=C/c1c(O)n(CCc2ccccc2)c(=O)[nH]c1=O)c1ccccc1O | 33% | 71µM* | ? | 8% | -38% | ·
C=C/C(=C/C(=O)C[C@H](C)C[C@@H](C)CC[C@H](O)[C@H](C)C(=O)C[C@@H](O)[C@H](C)[C@@H](C)OC(=O)C[C@@H](O)C1=C(C)C(=O)OC1=O)CC | · | -42%[2.33 µM] | · | -9% | · | ·
COc1cc(C(=O)Nc2ccc(Br)cc2C(=O)c2ccccc2Cl)cc(OC)c1OC | 11% | -7%[59 µM] | -20% | 7% | 2% | 7%
COc1ccccc1[N+](=O)[O-] | 23% | 11%[0.501 µM] | -11% | · | -4% | 4%
CCOC(=O)c1ccc(NC(=O)CSc2cc(=O)n(CC)c3ccccc23)cc1 | -6% | ? | -3% | · | 6% | ·
COc1cccc(CCNCc2c(F)cccc2F)c1 | ? | 7.9µM* | ? | -12% | 40µM* | 0%
CCCCOP(=O)(c1ccc(N(C)C)cc1)C(Nc1ccccc1)c1ccccc1 (centres undefined) | -32% | 45µM* | ? | -23% | ? | -24%
COC(=O)[C@@H]1C[C@@]2(O)[C@H](O)[C@H](O)[C@H](O)C[C@H]2N1Cc1cccnc1 | · | · | · | 10% | · | ·
C=CCN1CC[C@]23c4c5ccc(O)c4OC2[C@H](O)CC[C@@]3(O)[C@H]1C5 (some centres undefined) | 17% | · | -12% | · | · | 2%
CN1CCCC2(CCN(C(=O)c3csnn3)CC2)C1 | · | -3%[12.7 µM] | · | -11% | · | ·
Cc1cccc(C(=O)O)c1O | · | -27%[2.33 µM] | · | ? | · | ·
CC(C)C[C@H](NC(=O)[C@H](Cc1ccccc1)NC(=O)CNC(=O)[C@H](CO)NC(=O)[C@@H](N)Cc1ccc(O)cc1)C(=O)N[C@H](C(=O)O)[C@H](C)O | · | 23%[59 µM] | · | -6% | · | ·

Screening data from PubChem BioAssay.
